Reference: ChEMBL document CHEMBL4513146, “CO-ADD screening of Karazin Kharkiv National University (Ukraine) compounds”
Measured potencies and affinities stand elsewhere.

What was measured:
Klebsiella pneumoniae = settings: Concentration 32 ug.mL-1;; ASSAY_TEST Inhibition of Bacterial Growth; detection method Absorption (OD600); MEDIA CAMHB; plate type 384well; NBS; CORNING #3640; time 18 hr
Candida albicans = settings: Concentration 32 ug.mL-1; ASSAY_TEST Inhibition of Fungal Growth; detection method Absorption (OD530)
Cryptococcus neoformans = settings: Concentration 32 ug.mL-1; ASSAY_TEST Inhibition of Fungal Growth; detection method Resazurin; Absorption (OD600-OD570); plate type 384well; NBS; CORNING #3640

Compound: COc1cc(NC(=O)Cn2nc3c(N4CCCC4)nccn3c2=O)cc(OC)c1
- Inhibition (Klebsiella pneumoniae): 0.81%
- Inhibition (Candida albicans): -1.46%
- Inhibition (Cryptococcus neoformans): -4.76%

Compound: Cc1nnc2c(=O)n(CC(=O)Nc3ccc(Cl)cc3F)c3ccccc3n12
- Inhibition (Klebsiella pneumoniae): 7.95%
- Inhibition (Candida albicans): 0.4%
- Inhibition (Cryptococcus neoformans): -18.26%

Compound: COc1ccc(-c2nc(CSc3nc4ccccc4n4c(C(C)C)nnc34)c(C)o2)cc1OC
- Inhibition (Klebsiella pneumoniae): -2.06%
- Inhibition (Candida albicans): 3.02%
- Inhibition (Cryptococcus neoformans): -7.98%

Compound: O=C(Cn1nc2c3cc(-c4ccccc4)nn3ccn2c1=O)N1CCCc2ccccc21
- Inhibition (Klebsiella pneumoniae): 12.97%
- Inhibition (Candida albicans): -0.58%
- Inhibition (Cryptococcus neoformans): -23.31%

Compound: Cc1nnc2ccc(S(=O)(=O)N(Cc3cccc(F)c3)c3ccc(Cl)cc3)cn12
- Inhibition (Klebsiella pneumoniae): 10.33%
- Inhibition (Candida albicans): -0.68%
- Inhibition (Cryptococcus neoformans): -10.1%

Compound: COC(=O)c1ccc(CN(c2cccc(C)c2)S(=O)(=O)c2cccn3c(C)nnc23)o1
- Inhibition (Klebsiella pneumoniae): 9.19%
- Inhibition (Candida albicans): 2.2%
- Inhibition (Cryptococcus neoformans): -7.03%

Compound: CCc1cccc(NC(=O)Cn2nc3c(SC4CCCCC4)nccn3c2=O)c1
- Inhibition (Klebsiella pneumoniae): 3.05%
- Inhibition (Candida albicans): 12%
- Inhibition (Cryptococcus neoformans): -17.3%

Compound: CCC(Sc1nnc2c(=O)n(-c3cccc(OC)c3)ccn12)C(=O)Nc1cc(C)ccc1C (stereo not given)
- Inhibition (Klebsiella pneumoniae): 11.08%
- Inhibition (Candida albicans): 1.67%
- Inhibition (Cryptococcus neoformans): -10.57%

Compound: O=C(Cn1nc2c(SCc3ccccc3)nccn2c1=O)NC1CCCC1
- Inhibition (Klebsiella pneumoniae): 3.94%
- Inhibition (Candida albicans): 1.33%
- Inhibition (Cryptococcus neoformans): -3.97%

Compound: COc1ccccc1-n1ccn2c(SCC(=O)Nc3ccc4c(c3)OCCO4)nnc2c1=O
- Inhibition (Klebsiella pneumoniae): 16.4%
- Inhibition (Candida albicans): 6.52%
- Inhibition (Cryptococcus neoformans): -7.16%

Compound: CC(C)Cn1c(=O)c2sccc2n2c(=O)n(Cc3ccc(Cl)cc3)nc12
- Inhibition (Klebsiella pneumoniae): 2.18%
- Inhibition (Candida albicans): -1.9%
- Inhibition (Cryptococcus neoformans): -15.45%

Compound: CCOc1ccc(-n2ccn3c(SCC(=O)c4ccc(C)cc4C)nnc3c2=O)cc1
- Inhibition (Klebsiella pneumoniae): 5.02%
- Inhibition (Candida albicans): 2.76%
- Inhibition (Cryptococcus neoformans): -5.48%

Compound: Cc1ccc(-c2nnc3c(=O)n(CC(=O)Nc4cc(C)cc(C)c4)c4ccccc4n23)cc1
- Inhibition (Klebsiella pneumoniae): 11.28%
- Inhibition (Candida albicans): -1.05%
- Inhibition (Cryptococcus neoformans): -21.63%

Compound: COc1ccc(-c2cc3c4nnc(SCC(=O)Nc5ccc(C)cc5Cl)n4ccn3n2)cc1
- Inhibition (Klebsiella pneumoniae): 11.06%
- Inhibition (Candida albicans): 0.54%
- Inhibition (Cryptococcus neoformans): -30.51%

Compound: COc1ccc(NC(=O)Cn2nc3ccc(-c4ccccc4)nn3c2=O)cc1
- Inhibition (Klebsiella pneumoniae): 5.42%
- Inhibition (Candida albicans): 2.69%
- Inhibition (Cryptococcus neoformans): -8.43%

Compound: COc1cccc(-n2ccn3c(=O)n(Cc4ccc([N+](=O)[O-])cc4)nc3c2=O)c1
- Inhibition (Klebsiella pneumoniae): 8.52%
- Inhibition (Candida albicans): 4.1%
- Inhibition (Cryptococcus neoformans): -8.87%

Compound: Cc1cccc(C)c1NC(=O)CSc1nnc2ccc(C(=O)Nc3cccc(F)c3)cn12
- Inhibition (Klebsiella pneumoniae): 10.23%
- Inhibition (Candida albicans): 10.31%
- Inhibition (Cryptococcus neoformans): -3.65%

Compound: CCc1nnc2c(=O)n(CC(=O)Nc3cc(Cl)ccc3Cl)c3ccccc3n12
- Inhibition (Klebsiella pneumoniae): 6.11%
- Inhibition (Candida albicans): 2.89%
- Inhibition (Cryptococcus neoformans): -19.25%

Compound: CC(=O)c1ccc(NC(=O)Cn2nc3ccc(-c4ccc(C)c(C)c4)nn3c2=O)cc1
- Inhibition (Klebsiella pneumoniae): 0%
- Inhibition (Candida albicans): 0.28%
- Inhibition (Cryptococcus neoformans): -8.82%

Compound: CCc1nnc2c(SCC(=O)Nc3ccc(Br)cc3)nc3ccccc3n12
- Inhibition (Klebsiella pneumoniae): -1.42%
- Inhibition (Candida albicans): 31.58%
- Inhibition (Cryptococcus neoformans): -6.67%

Compound: CCc1cccc(NC(=O)Cn2nc3ccc(SC(C)C)nn3c2=O)c1
- Inhibition (Klebsiella pneumoniae): 7.23%
- Inhibition (Candida albicans): 12.21%
- Inhibition (Cryptococcus neoformans): -12.08%

Compound: CCc1ccc(N(Cc2ccc(C)cc2)S(=O)(=O)c2cccn3cnnc23)cc1
- Inhibition (Klebsiella pneumoniae): -0.39%
- Inhibition (Candida albicans): 4.26%
- Inhibition (Cryptococcus neoformans): -5.61%

Compound: Cc1ccc(C(=O)C(C)Sc2nnc3c(=O)n(-c4ccc(F)c(F)c4)ccn23)cc1C (stereo not given)
- Inhibition (Klebsiella pneumoniae): -0.54%
- Inhibition (Candida albicans): 2.5%
- Inhibition (Cryptococcus neoformans): -3.72%

Compound: Cc1c(Cl)cccc1-n1ccn2c(=O)n(Cc3ccc(Cl)cc3)nc2c1=O
- Inhibition (Klebsiella pneumoniae): 2.87%
- Inhibition (Candida albicans): 1.02%
- Inhibition (Cryptococcus neoformans): -15.09%

Compound: COc1ccc(N2CCN(C(=O)Cn3nc4c(Oc5ccccc5)nccn4c3=O)CC2)cc1
- Inhibition (Klebsiella pneumoniae): 15.08%
- Inhibition (Candida albicans): 1.75%
- Inhibition (Cryptococcus neoformans): -7.66%

Compound: Cc1ccc(-c2ccc3nn(CC(=O)Nc4ccc(Cl)c(C(F)(F)F)c4)c(=O)n3n2)cc1C
- Inhibition (Klebsiella pneumoniae): 0.66%
- Inhibition (Candida albicans): 5.4%
- Inhibition (Cryptococcus neoformans): -13.03%

Compound: CCOc1ccc(-n2ccn3c(SCC(=O)Nc4cccc(Cl)c4)nnc3c2=O)cc1
- Inhibition (Klebsiella pneumoniae): 10.12%
- Inhibition (Candida albicans): 2.64%
- Inhibition (Cryptococcus neoformans): -5.2%

Compound: Cc1ccc(Sc2nccn3c(=O)n(CC(=O)N4CCN(c5ccccc5F)CC4)nc23)c(C)c1
- Inhibition (Klebsiella pneumoniae): 9.62%
- Inhibition (Candida albicans): 0.22%
- Inhibition (Cryptococcus neoformans): -25.75%

Compound: Cc1nc(-c2ccccc2)cc2nn(CC(=O)Nc3ccc4c(c3)OCO4)c(=O)n12
- Inhibition (Klebsiella pneumoniae): 6.91%
- Inhibition (Candida albicans): 0.14%
- Inhibition (Cryptococcus neoformans): -7.69%

Compound: COc1ccc(-c2cc3c4nn(CC(=O)Nc5c(C)cccc5C)c(=O)n4ccn3n2)cc1
- Inhibition (Klebsiella pneumoniae): 9.85%
- Inhibition (Candida albicans): 7.22%
- Inhibition (Cryptococcus neoformans): -19.98%
